Test results: PubChem BioAssay AID1347416 (National Center for Advancing Translational Sciences (NCATS), 2020)
Screen size: about 4,100 compounds; about 1,600 (39%) were called active. Another 25% or so got no clear call; they are omitted. Calls come from the whole dose curve; as a rule, active = well fitted inhibition curve with a large enough effect; inconclusive = small, poorly fitted or top-dose-only effect; inactive = no such curve, though single readings can be large or run the other way. The list shows a part of the results. Where a call stands in place of a potency, no number is given.

Test: qHTS Validation assay for Inhibitors of Plasmodium falciparum Dd2 growth in vitro; note: nearly all actives have a fitted effect of over 70% in size
Conditions: P. falciparum Dd2 in RBCs, SYBR Green growth, 72 h; series mostly up to 28.7 µM
Description: Malaria, a parasitic disease spread to humans through the bite of a Plasmodium infected Anopheles mosquito, continues to be a global health burden affecting millions of people, with an estimated 228 million cases and 405,000 deaths in 2018. Concerns about safety and limitations of current antimalarial treatments strongly emphasize the need to develop new therapeutic options. The scarce number of chemotypes and validated drug targets with efficacy against the liver stage, have hindered development of new antimalarials. To address this, a chemoprophylactic drug discovery effort was conducted through a combined phenotypic high-throughput asexual blood stage and liver stage screen, providing a robust foundation to identify liver-stage active lead chemotypes. Compounds were initially screened against Plasmodium falciparum Dd2 strain parasites using a in vitro SYBRGreen-1 based 72 hr proliferation assay to identify novel chemotypes to advance to liver stage assays. NIH/NCATS Early Translation Branch Assay Submitter (PI): Anton Simeonov Ph.D.
[…] Assay Protocol: PROTOCOL TABLE (as described by Inglese et al., 2007) SEQUENCE No. (e.g., 1, 2, 3, etc.); PARAMETER (e.g., Cells, Incubation, Reagent, etc.); VALUE; DESCRIPTION SEQUENCE, Parameter, Description 1; Reagent; 3 uL complete malaria growth medium, 1536 TC treated Black clear bottom plate 2; Controls; 23 nL positive control artesunate (300 nM final) to column 1; Neutral control DMSO to columns 2-4 3; Compound; 23 nL of compounds in dose response concentration (29 uM to 0.5 nM final) 4; Reagent; 5 uL malaria infected red blood cells (2.5% hematocrit final, 0.3% parasitemia 5; Time; 72 hours at 37C (5% O2, 5% CO2, 90% N2; 95% Rh) 6; Reagent; 2 uL lysis buffer/SYBRGreen-1, 25 sec shake immediately following dispense 7; Time; ~16 hours at 37C (5% O2, 5% CO2, 90% N2; 95% Rh) 8; Detector; EnVision (PerkinElmer) bottom read at 485/14nm excitation and 535/25 nm emission NOTES (numbers refer to sequence above): 1; Complete Malaria Growth Media: 1X RPMI-1640 w/L-glutamine, 5.5g/L Albumax II, 367 uM Hypoxanthine, 25 mM HEPES, 0.25% Sodium Bicarbonate, 35 uM Gentamicin sulfate 2; Controls were added using the Kalypsis Pintool (Wako USA) equipped with 1536 pinhead 3; Compounds were added in a 7-point, titration with a high final concentration of 29 uM by Pintool from seven inter-plate titrations of library plates and two DMSO control plates at the beginning and end (see Yasgar et al., 2008). 4; Red blood cells infected with Plasmodium falciparum Dd2 parasites were used. 6; Lysis buffer: 20 mM Tris-HCl, 10 mM EDTA, 0.16% Saponin, 1.6% Triton-X, 10X SYBR Green. REFERENCE: Inglese J, Shamu CE, Guy RK. 2007. Reporting data from high-throughput screening of small-molecule libraries. Nat Chem Biol. doi:10.1038/nchembio0807-438 Yasgar A, Shinn P, Jadhav A, Auld D, Michael S, Zheng W, Austin CP, Inglese J, Simeonov A. 2008. Compound Management for Quantitative High-Throughput Screening. J Lab Autom 13:79-89. doi:10.1016/j.jala.2007.12.004
Potency is the fitted concentration of half-maximal effect.

Compound	Potency
O=C(c1ccc2c(c1)OCO2)N1CCC2(CC1)COc1ccccc1CN2	5.31 µM (active)
CCOC(=O)C1=C(C)NC(=S)N(C(C)=O)C1c1ccc(Cl)cc1 (stereo not drawn)	inactive
Cc1ccc(S(=O)(=O)N[C@@H]2CN(C)C[C@H]2CN(C)C)cc1F	15 µM (active)
Cc1nonc1CC(=O)N1CCCC(CNS(=O)(=O)c2cccs2)C1 (stereo not drawn)	inactive
CN(CC1CCOCC1)S(=O)(=O)c1ccc(F)c(Cl)c1	inactive
CN(C(=O)CSc1nc2ccc(NC(=O)CCc3ccccc3)cc2s1)c1ccccc1	13.3 µM (active)
CCc1noc(-c2ccn3c(CNC(=O)Cc4cccc(F)c4)nnc3c2)n1	inactive
O=C(c1ccc(F)c(Cl)c1)N1CCN(c2cc(C(F)(F)F)ncn2)CC1	inactive
COc1ccc(CCNc2ncnc3c2cnn3-c2ccc(F)cc2)cc1	inactive
CC(CCc1ccccc1)NCC(O)c1cccc([N+](=O)[O-])c1 (stereo not drawn)	0.473 µM (active)
O=C(NC1CC1)C1COC2(CCN(C(=O)c3ccc(F)cc3)CC2)N1C(=O)c1cccc(F)c1 (stereo not drawn)	inactive
CNC(=O)[C@H]1C[C@H](Oc2cccnc2)CN1S(=O)(=O)Cc1ccccc1F	inactive
O=C(NCC1CC1)c1cccc(OC2CN(Cc3cc(F)c(F)c(F)c3)C2)c1	inactive
S=C(NCc1ccccc1)Nc1ccncc1	inactive
O=C(NCCN1CCCCC1)c1ccc(-c2nnc3ccc(NC(=O)C4CCC4)cn23)cc1	13.3 µM (active)
CC1CCN(C(=O)CSc2nc(-c3ccc(C(C)C)cc3)no2)CC1	1.19 µM (active)
CCOc1ccc(NC(=O)c2oc3ccccc3c2NC(=O)c2cc(C)cc(C)c2)cc1	inactive

Compound	Potency
C=CCOC(=O)C(C#N)c1nc2ccccc2nc1N1CCC(C(=O)OCC)CC1 (stereo not drawn)	2.37 µM (active)
Cc1nc2sc(C(c3ccco3)N3CCN(C(c4ccccc4)c4ccccc4)CC3)c(O)n2n1 (stereo not drawn)	5.96 µM (active)
CCOC(=O)Cn1c(=NC(=O)C2CC2)sc2c(C)cc(C)cc21	inactive
COc1cccc(CN2CCc3nc(N4CCOCC4)[nH]c(=O)c3CC2)c1OC	inactive
COc1ccccc1NS(=O)(=O)c1cc(NC(=O)c2cccc(S(=O)(=O)N(C)C)c2)ccc1N1CCOCC1	7.5 µM (active)
CC(C)OCCCNc1sc(S(=O)(=O)c2ccccc2)nc1S(=O)(=O)c1ccc(Cl)cc1	0.266 µM (active)
Cc1ccc(C(=O)Nc2cccc(NC(=O)c3ccc(C)c([N+](=O)[O-])c3)n2)cc1[N+](=O)[O-]	15 µM (active)
CC(C)c1nc2c(c(-c3ccc(O)cc3)n1)CCN(CC1CCCCC1)CC2	4.73 µM (active)
CCOC(=O)c1c(NC(=O)CSc2cn(CCNC(=O)c3cccc(C(F)(F)F)c3)c3ccccc23)sc2c1CCC2	inactive
Cn1nnnc1SCCCNCc1cccc(OCc2ccccc2)c1	9.44 µM (active)
Cc1ccc(NC(=O)Cn2c(=O)n(-c3ccc(C)cc3)c(=O)c3ccc(C(=O)NCc4ccccc4Cl)cc32)cc1	5.31 µM (active)
NC(=O)c1ccccc1OCC(=O)N1CC(CNC(=O)Nc2ccccc2)C2(C1)CN(c1ccccc1)C2 (stereo not drawn)	inactive
COc1cc2c(cc1OC)C(c1ccccc1N)=NCC2	inactive
COc1ccc(C(=O)N2CCOCC3(CN(Cc4ccccc4)C3)C2)c(OC)n1	inactive
O=C(Nc1ccc2c(N3CCCCC3)ncnc2c1)c1cc(F)cc(F)c1	1.88 µM (active)
CN(C)c1cc(N2CCCC(NC(=O)c3ccsc3)C2)ncn1 (stereo not drawn)	inactive
